Sampled rows, rich in hits. Any-hit rate of the full collection: about 1.6%.
PG9 binder = binders of HIV-1 gp120 antibody PG9, primary screen, biochemical, TR-FRET; HIV-1 gp120 / PG9 antibody interaction; TR-FRET gp120-PG9 antibody binding; inhibition, % at 6.7 µM; actives 0.43% (n = 360,000); AID 624416, 2012; in the data active = inhibition above about 8.5%
GC-A act = GC-A stimulated cGMP production enhancers – HEK293 GC-A cells, cGMP TR-FRET, EC30 ANP, primary screen. AID 1671463, 2021. activation, % at 10 µM. Atrial natriuretic peptide receptor 1 (Homo sapiens), P16066. 0% at EC30 ANP, 100% saturating ANP. actives 0.14% (n = 370,000); in the data active = activation above about 40%
Target sequence (P16066 whole entry, looked up): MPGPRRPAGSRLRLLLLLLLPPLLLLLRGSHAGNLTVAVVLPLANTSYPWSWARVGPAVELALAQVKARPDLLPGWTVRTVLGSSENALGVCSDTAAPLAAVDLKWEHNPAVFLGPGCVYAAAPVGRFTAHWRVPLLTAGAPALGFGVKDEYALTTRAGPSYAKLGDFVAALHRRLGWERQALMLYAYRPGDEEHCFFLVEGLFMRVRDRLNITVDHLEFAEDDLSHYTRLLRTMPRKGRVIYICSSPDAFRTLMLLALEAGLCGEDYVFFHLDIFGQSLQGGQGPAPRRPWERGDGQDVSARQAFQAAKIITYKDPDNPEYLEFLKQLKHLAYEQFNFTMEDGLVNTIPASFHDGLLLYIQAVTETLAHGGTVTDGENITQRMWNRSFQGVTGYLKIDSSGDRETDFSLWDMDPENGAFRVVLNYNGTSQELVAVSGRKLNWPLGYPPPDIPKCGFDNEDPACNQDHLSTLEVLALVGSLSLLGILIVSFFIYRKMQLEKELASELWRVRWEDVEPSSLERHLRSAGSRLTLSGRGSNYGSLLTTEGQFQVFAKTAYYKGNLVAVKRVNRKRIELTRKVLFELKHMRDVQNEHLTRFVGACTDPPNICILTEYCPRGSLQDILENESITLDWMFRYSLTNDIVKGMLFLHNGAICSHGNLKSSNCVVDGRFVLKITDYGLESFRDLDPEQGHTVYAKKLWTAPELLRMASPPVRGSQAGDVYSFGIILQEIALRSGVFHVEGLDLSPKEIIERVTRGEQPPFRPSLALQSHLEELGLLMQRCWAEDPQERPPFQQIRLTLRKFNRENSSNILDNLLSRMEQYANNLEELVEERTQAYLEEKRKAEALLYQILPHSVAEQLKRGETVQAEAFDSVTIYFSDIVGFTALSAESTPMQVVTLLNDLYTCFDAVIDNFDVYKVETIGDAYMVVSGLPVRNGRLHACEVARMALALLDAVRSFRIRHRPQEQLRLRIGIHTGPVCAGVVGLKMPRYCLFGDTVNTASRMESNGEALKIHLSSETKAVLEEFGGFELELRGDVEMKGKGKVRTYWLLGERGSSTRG
NPR2 activator = human GC-B receptor activators, primary screen, HEK293 GC-B cells, cGMP TR-FRET, EC30 CNP. 0% at EC30 CNP, 100% saturating CNP. actives 0.11% (n = 370,000). activation, % at 10 µM. Atrial natriuretic peptide receptor 2 (Homo sapiens), P20594;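 active = activation at 10 µM reaching about 35% in either raw or pattern-adjusted values, limit read from the data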
Rev-erbA mod = modulators of Rev-erb alpha DNA binding, primary screen, biochemical, FITC-DNA, fluorescence polarization, uHTS; Nuclear receptor subfamily 1 group D member 1 (Homo sapiens), P20393; Rev-erbα–FITC-DNA binding, 90 min; activity, % at 10 µM; actives 0.79% (n = 370,000); AID 1259318, 2017;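 active = activity above about 14%, limit read from the data; passing the limit was not always enough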;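 also: 0% = DMSO wells with 35 nM protein and 100% = DMSO wells with 750 nM protein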
V-ATPase pH = regulators of yeast V-ATPase proton pumping, primary screen, pHLuorin cytosolic pH fluorescence; S. cerevisiae; response, % at 10 µM; actives 0.37% (n = 350,000); AID 504577, 2011; in the data active = response mostly above about 7.3%, no sharp cut-off; inactive = mostly below about 5.4%; also: actives read high
NR1D1 mod conf = modulators of Rev-erb alpha DNA binding, confirmation, biochemical, FITC-DNA, fluorescence polarization, single point. shares compounds with Rev-erbA mod. 90 min. activation, % at 25 µM. actives 61% (n = 3,000). AID 1259319, 2017;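 active = activation at or above a set limit, or at least 3 SD above the negative control mean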;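 also: 0% = 35 nM protein with DMSO and 100% = 750 nM protein high control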
RORg counter = modulation of RORgamma DNA binding, dose response, counter-screen for Rev-erb alpha modulator project, biochemical, fluorescence polarization, FITC-DNA. IC50, µM. purified RORgamma protein-FITC-DNA binding. actives 8% (n = 910). shares compounds with Rev-erbA mod. AID 1259320, 2017;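 active = Compounds whose fitted half-maximal concentration for disrupting protein-DNA binding is below 10 micromolar; the record names Rev-erb in its text, so the target is in doubt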
Numbers without * were called inactive; i = inactive; nt = not tested or not shown; ! = not active in a repeat.

SMILES | PG9 binder | GC-A act | NPR2 activator | Rev-erbA mod | V-ATPase pH | NR1D1 mod conf | others
Cc1oc2c(C)c3oc(=O)c4c(c3cc2c1C)CCCC4 | 1.0 | 1.5 | -8.5 | 29.9* | -1.9 | 0.5
COCCn1c(=NC(=O)c2ccc3c(c2)OCCO3)sc2cc(S(N)(=O)=O)ccc21 | 7.1 | 13.5 | -14.0 | 28.9* | 0.6 | 38.3* | RORg counter=i
COC(=O)[C@]12C[C@H](CC(=O)NCCCN3CCCC3=O)C(=O)N(CCc3ccc(OC)c(OC)c3)C1=C[C@H](C1CCCC1)O[C@@H]2C | nt | -0.5 | 4.6 | 10.1 | nt | nt
Cc1cccc(C(=O)C2CCOC(C)(C)C2)c1 (stereo unspecified) | 0.5 | -1.9 | -0.5 | 6.3 | -4.7 | nt
COc1ccc(-n2nc(C(=O)NCC(=O)NCc3ccc(F)cc3)c3ccccc3c2=O)c(OC)c1 | 0.0 | 0.2 | -1.5 | 26.7* | 0.3 | 2.1
CN(C)c1ccc(C=NN2C(=O)CSC2=S)c(Cl)c1 | -2.1 | -2.5 | 2.5 | 22.5* | -3.0 | -3.1
C=CCn1c(=NC(=O)c2ccc(S(=O)(=O)N3CCc4ccccc4C3)cc2)sc2cc(S(N)(=O)=O)ccc21 | 8.6 | -3.0 | 4.2 | 13.7 | 1.8 | nt
O=C1COc2ccc(C(=O)CSc3nnc(Cc4ccccc4)o3)cc2N1 | 5.7 | 0.5 | -3.7 | 17.7* | -2.4 | 20.7*
CCCCC(C(=O)NC1CCCC1)N(Cc1ccccc1)C(=O)c1snc(C(N)=O)c1N (stereo unspecified) | -1.1 | -31.4 | -21.8 | 22.2* | -2.6 | -0.9
CCC(Oc1ccccc1)C(=O)Nc1cc(C(F)(F)F)ccc1N1CCOCC1 (stereo unspecified) | -0.4 | -3.3 | -2.9 | 16.2* | 5.6 | 12.4
CN(C)c1ccc(C(C(=O)NCC2CCCO2)N(C(=O)c2snc(C(N)=O)c2N)c2ccccc2)cc1 (stereo unspecified) | -2.9 | -1.0 | -3.0 | 38.5* | -0.9 | 9.5
CCC(C)Sc1ccc(-c2nc3cc(C)ccn3c2NC2CCCCC2)cc1 (stereo unspecified) | 5.7 | 3.6 | -13.7 | 20.3*! | -3.9 | 19.1*
Cn1cc(/C=C2\SC(=O)NC2=S)c2ccccc21 | -9.3 | -2.5 | -7.9 | 27.3* | 0.7 | 17.0
C#C[C@]1(O)CCC2C3CCc4cc(OC5CCCC5)ccc4C3CC[C@@]21C (stereo partly specified) | nt | nt | nt | 2.6 | nt | nt
O=C(Cn1c(-c2cncs2)nc2ccccc21)N1CCCCC1 | nt | 6.6 | -2.1 | 1.6 | nt | nt
CCN(C(=O)COC(=O)/C(C#N)=C/c1ccc(N(C)C)cc1)C1CCS(=O)(=O)C1 (stereo unspecified) | -2.7 | -0.2 | -1.7 | 11.6 | -1.6 | nt
CCCCCCSc1ccc(-c2nc3cc(C)ccn3c2NC2CCCCC2)cc1 | 2.4 | 7.1 | -0.1 | 19.9*! | 0.3 | -2.3
Cc1nc(SCC(=O)Nc2ccccc2C(F)(F)F)c(C#N)c(C)c1CC(=O)c1ccc(Br)cc1 | 1.2 | -1.2 | -2.0 | 43.3* | nt | 7.0
COC(=O)Cn1c(=NC(=O)c2nc3ccccc3s2)sc2cc(S(N)(=O)=O)ccc21 | -1.8 | -4.7 | -8.7 | 38.9* | -0.4 | 23.5*
CN(C)c1cc(NC(=O)CNC(C)(C)C)c(O)c2c1C[C@H]1C[C@H]3[C@H](N(C)C)C(=O)C(C(N)=O)=C(O)[C@@]3(O)C(=O)C1=C2O | nt | nt | nt | -36.2 | nt | nt
NS(=O)(=O)c1ccc(CCNc2nc3c(-c4cccc(F)c4)nnn3c3ccccc23)cc1 | -0.6 | 19.8 | 13.1 | 81.7* | 3.2 | 82.7* | RORg counter=>40
CC(=O)c1cc(-c2ccc(Cl)c(C(F)(F)F)c2)c(=O)n2c1CCC2 | nt | 2.5 | 19.7 | 0.0 | nt | nt
COc1ccccc1Cc1c(-c2ccc(OC)c(OC)c2)nc2c(C)cc(Br)cn12 | -1.8 | -3.9 | -0.7 | 6.2 | nt | nt
CCc1nnc(NC(=O)CSc2nc(C)cc(C)c2C#N)s1 | 0.3 | -5.1 | -3.5 | 4.8 | 1.2 | nt
O=c1c2cnn(-c3ccccc3)c2nc(-c2cccs2)n1-c1ccc(Br)cc1 | -0.8 | 0.6 | -3.1 | 38.0* | -1.8 | 4.0
SMILES | PG9 binder | GC-A act | NPR2 activator | Rev-erbA mod | V-ATPase pH | NR1D1 mod conf | others
CCOCCCNc1nc2c(C)cccn2c(=O)c1/C=C1\SC(=S)N(CC(C)C)C1=O | -0.6 | 4.2 | -5.1 | 14.9 | 6.9 | nt
N#Cc1cc2ccccc2nc1SCC(=O)Nc1ccccc1N1CCOCC1 | -1.0 | -25.9 | -14.7 | 9.1 | -1.2 | nt
COc1ccc(-n2nc(C(=O)NCC(=O)Nc3ccccn3)c3ccccc3c2=O)cc1 | 1.1 | -5.7 | 3.6 | 42.2* | 0.9 | 18.5*
Cc1ccc(-n2nnc(-c3cc4ccccc4nc3Cl)n2)cc1 | 0.1 | 1.5 | -0.7 | 35.3* | -1.7 | 29.7*
Cc1ccnc(NC(=O)CNC(=O)c2sc3ccccc3c2Cl)c1 | 5.5 | 4.6 | -3.0 | 35.2* | 0.4 | 6.2
COC(=O)c1ccc2nc(-c3ccc(F)cc3)c(Cc3ccccc3C(F)(F)F)n2c1 | 0.1 | 10.4 | 16.3 | 20.7* | nt | -4.9
C=C(C)/C=C1/CN(Cc2ccc3c(c2)OCO3)C(=N)N1C(=O)OCc1ccccc1 | nt | 3.5 | 6.5 | 2.4 | nt | nt
COC(=O)[C@H]1C[C@@]2(n3ccc4ccccc43)c3ccccc3N(S(=O)(=O)c3ccccc3)[C@H]2N1C(=O)CNC1CCCCC1 | nt | -19.1 | -14.6 | 3.7 | nt | nt
COc1ccc(C(=O)Nc2nc3cc4c(cc3s2)OCO4)c(OC)c1 | 5.8 | 1.5 | -6.7 | 18.7* | -73.1 | 11.5*
COCCn1c(=NC(=O)c2ccco2)sc2cc(C(=O)OC)ccc21 | -1.6 | 9.3 | 3.8 | 42.1* | 1.7 | 37.8* | RORg counter=>40
O=C(Nc1ccc(OCc2ccccc2)cc1)c1ccccc1 | -0.7 | 0.3 | -1.6 | -6.6 | 2.6 | nt
CCOCCCNc1nc2c(C)cccn2c(=O)c1/C=C1\SC(=S)N(C(C)CC)C1=O (stereo unspecified) | -2.7 | -0.4 | -3.9 | 23.4* | 6.2 | 15.8
COc1ccc2c(C=O)c[nH]c2c1 | 0.5 | -1.9 | 5.2 | -0.6 | 0.9 | nt
CCOC(=O)[C@]12CCCC=C1N(Cc1ccc(OC)cc1)C(=O)[C@@H]2CC(=O)NCCCOC | nt | 4.7 | 3.1 | 1.9 | nt | nt
CCCCNc1nc2c(-c3ccccc3)nnn2c2ccccc12 | 0.1 | 34.2 | 11.1 | 50.2* | -5.3 | 22.1*
Cc1cccc(/N=C2/NC(=O)C(Cc3ccccc3)S2)n1 (stereo unspecified) | 7.7 | -2.8 | -1.9 | 5.0 | 0.4 | nt
C[C@H](CO)N1C[C@H](C)[C@H](CN(C)S(=O)(=O)c2ccc(C#N)cc2)OCc2cnnn2CCCC1=O | 0.0 | 5.0 | 2.6 | 2.4 | -0.1 | nt
COc1ccc(Cn2ccc3ccc(-c4ccc5ccn(Cc6cccc(F)c6)c5c4)cc32)cc1 | nt | -1.1 | -2.5 | 4.6 | nt | nt
